Inconclusive results are not listed. A number with no mark means an inactive call. Calls of active or inactive are those of the source. Unless noted, the call rests on the fitted dose curve; in most records, active means well fitted curve in the direction sought with a large enough effect in the repeat runs; inconclusive means weak or mixed curves; inactive means no such curve, though single readings can be large; an effect the other way counts as inactive or inconclusive. Positions of bridges follow the written chain, without caps; N, C: chain ends. Residues, ends and D or L forms follow the SMILES beside them.

Assay [1] is described as follows: qHTS assay to identify aromatase inhibitors - cell viability counter screen (AID 743084).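 Further: cells stimulated with testosterone during compound exposure; nearly all actives have a fitted effect of over 55% in size.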 Further: potency means the concentration at half of the fitted maximal effect. The settings on record: MCF-7 aro ERE viability, CellTiter-Fluor, 24 h; series mostly up to 70.3 µM. In general terms: Quantitative high-throughput screening tests each substance at several concentrations.
In assay [2] the target is Aryl hydrocarbon receptor (Homo sapiens) (UniProt P35869). Kind of assay: qHTS assay to identify small molecule that activate the aryl hydrocarbon receptor (AhR) signaling pathway (AID 743085). Further: nearly all actives have a fitted effect of over 15% in size. Further: potency means the concentration at half of the fitted maximal effect.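 On activation: HG2L7.5c1 human HepG2 liver cells with stably integrated DRE-driven firefly reporter.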 To be noted: HepG2 AhR-luc (HG2L7.5c1), luciferase, 24 h; series mostly up to 70.3 µM. In a few lines: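 Cell line HG2L7.5c1 (human hepatoma, 20× DRE-luc). Plated, 5 h 37C, compound/DMSO added, 24 h 37C. CellTiter-Fluor 30 min 37C → fluorescence; then ONE-Glo 30 min RT → luminescence.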
Aryl hydrocarbon receptor (Homo sapiens), sequence (P35869 whole entry, looked up): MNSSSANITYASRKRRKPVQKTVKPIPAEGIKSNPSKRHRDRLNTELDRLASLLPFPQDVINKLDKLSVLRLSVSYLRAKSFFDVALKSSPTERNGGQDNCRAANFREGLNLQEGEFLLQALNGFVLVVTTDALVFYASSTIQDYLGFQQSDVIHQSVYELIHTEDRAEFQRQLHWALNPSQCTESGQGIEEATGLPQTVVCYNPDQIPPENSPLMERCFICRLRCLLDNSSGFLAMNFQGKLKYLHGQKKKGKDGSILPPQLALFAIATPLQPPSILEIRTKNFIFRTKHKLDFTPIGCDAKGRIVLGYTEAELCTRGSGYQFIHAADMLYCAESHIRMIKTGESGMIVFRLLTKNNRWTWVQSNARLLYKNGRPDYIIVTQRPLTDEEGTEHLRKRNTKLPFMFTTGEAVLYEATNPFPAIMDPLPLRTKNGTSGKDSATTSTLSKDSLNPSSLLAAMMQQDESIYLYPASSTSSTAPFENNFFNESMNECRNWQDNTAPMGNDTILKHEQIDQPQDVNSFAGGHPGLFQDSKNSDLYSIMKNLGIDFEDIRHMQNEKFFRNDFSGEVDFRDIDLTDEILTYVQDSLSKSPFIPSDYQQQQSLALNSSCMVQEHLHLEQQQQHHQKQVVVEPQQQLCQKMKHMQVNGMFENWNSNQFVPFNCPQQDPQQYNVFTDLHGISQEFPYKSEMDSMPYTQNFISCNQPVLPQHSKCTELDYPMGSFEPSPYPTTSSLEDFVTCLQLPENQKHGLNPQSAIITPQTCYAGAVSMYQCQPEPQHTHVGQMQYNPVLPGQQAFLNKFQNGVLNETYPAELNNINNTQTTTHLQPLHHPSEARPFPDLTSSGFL

A short description of assay [3]: qHTS assay to identify small molecule phospholipidosis (PLD) inducers (AID 1259344; active means well fitted curve in the direction sought with a large enough effect; an effect the other way counts as inactive or inconclusive). To be noted: HepG2 phospholipidosis, LipidTOX Red imaging, 24 h; series mostly up to 38.3 µM. In a few lines:
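After 4 h attachment on collagen I, HepG2 cells were dosed with compound alongside LipidTOX Red, kept 24 h at 37 C, fixed, and imaged for lamellar phospholipid pits.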

Assay [4] is described as follows: qHTS assay to identify small molecule that activate the aryl hydrocarbon receptor (AhR) signaling pathway - cell viability counter screen (AID 743086). Further: nearly all actives have a fitted effect of over 45% in size. Further: potency means the concentration at half of the fitted maximal effect. To be noted: HepG2-AhR-luc viability, CellTiter-Fluor, 24 h; series mostly up to 70.3 µM. The method, boiled down:
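HepG2-AhR-luc (HG2L7.5c1) cells, 4000/well, were preincubated 5 h at 37C, exposed to compound in qHTS format for 24 hr at 37C, then given CellTiter-Fluor for 30 min; viability was read as fluorescence in the reporter wells.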

The target of assay [5] is Peroxisome proliferator-activated receptor gamma (Homo sapiens) (UniProt P37231). The experiment in a line: qHTS assay to identify small molecule agonists of the peroxisome proliferator-activated receptor gamma (PPARg) signaling pathway (AID 743094; active means well fitted activation curve with a large enough effect in the signal ratio in the repeat runs, not every such curve was filed as active; the % refers to the signal ratio). To be noted: HEK293H PPARg-UAS-bla, beta-lactamase FRET ratio, 17 h; series mostly up to 57 µM. In a few lines: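 Cell-based bla reporter, HEK293H background, PPARg-driven UAS. Pre-incubation 5 h, 37C, 5% CO2. Compound 17 h, 37C. Substrate 1 h RT; fluorescence.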
Peroxisome proliferator-activated receptor gamma (Homo sapiens), sequence (P37231 whole entry, looked up): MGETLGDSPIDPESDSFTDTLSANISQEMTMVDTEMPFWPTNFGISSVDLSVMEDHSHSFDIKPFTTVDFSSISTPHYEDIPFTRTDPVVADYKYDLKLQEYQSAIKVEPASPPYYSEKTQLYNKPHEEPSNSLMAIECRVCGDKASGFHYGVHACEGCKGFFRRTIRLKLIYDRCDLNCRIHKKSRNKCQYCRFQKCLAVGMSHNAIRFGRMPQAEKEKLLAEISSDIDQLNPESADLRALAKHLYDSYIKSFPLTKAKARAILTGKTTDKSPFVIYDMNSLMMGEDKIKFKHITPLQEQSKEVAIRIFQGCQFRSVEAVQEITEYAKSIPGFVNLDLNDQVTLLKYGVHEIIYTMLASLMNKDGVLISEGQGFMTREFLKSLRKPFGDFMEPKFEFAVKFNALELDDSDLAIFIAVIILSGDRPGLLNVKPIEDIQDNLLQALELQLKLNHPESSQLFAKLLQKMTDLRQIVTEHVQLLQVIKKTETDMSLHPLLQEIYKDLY

Assay [6] concerns the target Nuclear receptor subfamily 1 group I member 2 (Homo sapiens) (UniProt O75469). The experiment in a line: CYP3A4 induction through human pregnane X receptor (PXR) by small molecules, qHTS assay (AID 1346984). Further: nearly all actives have a fitted effect of over 40% in size. To be noted: DPX-2 HepG2 PXR, CYP3A4-luciferin luminescence, 24 h; series mostly up to 46.1 µM. In a few lines:
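Human PXR activation is tracked via CYP3A4 promoter-luciferase in DPX-2 (HepG2) cells. Compounds treat cells for 24hr at 37C, and luminescence is read after One-Glo.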

Assay [7] shares this target. The experiment in a line: Human pregnane X receptor (PXR) activation by small molecules, qHTS assay (AID 1346985). Further: nearly all actives have a fitted effect of over 40% in size. Further: potency means the concentration at half of the fitted maximal effect. The settings on record: DPX-2 HepG2 CYP3A4-luciferase, 24 h; series mostly up to 38.3 µM. In a few lines: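 DPX-2 cells (HepG2 co-transfected with a PXR response element and a CYP3A4-promoter luciferase construct) were seeded at 2,000 per well, rested 5 hr at 37C, then exposed to DMSO-dissolved compounds for 24 hr. Activation was read as luciferase luminescence.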
On the % scale 0 is the no-effect control and ±100 the full control effect.

In the case of `Cc1cc(-n2c(=O)[nH]c(=O)n(C)c2=O)ccc1Oc1ccc(S(=O)(=O)C(F)(F)F)cc1`, the Potency entry in assay [1], in assay [2] and in assay [3] was “inactive” in each case.
As for `Cc1cc(Nc2ccccc2C(=O)O)ccc1Cl`, the Potency result in assay [1] and in assay [3] was “inactive” in each case. In assay [2], the Potency was 26.6 µM (active).
For `C#CCOc1ccc2c(C)cc(=O)oc2c1`, the Potency entry in assay [1], in assay [4], in assay [5], in assay [3] and in assay [6] was “inactive” throughout.
`OCC(O)COc1ccc(Cl)cc1` (stereo unspecified): the Potency entry in assay [1], in assay [2], in assay [4] and in assay [3] was “inactive” each time.
For `CCC(=O)OCC(=O)[C@@]1(OC(=O)CC)[C@@H](C)C[C@H]2[C@@H]3CCC4=CC(=O)C=C[C@]4(C)[C@@]3(Cl)[C@@H](O)C[C@@]21C`, the Potency entry in assay [1], in assay [4] and in assay [3] was “inactive” each time. The Potency in assay [2] was 10.6 µM (active).
Take `O.O=C([O-])CC([S-])C(=O)[O-].[Au+].[Na+].[Na+]` (stereo unspecified): the Potency result in assay [1], in assay [2] and in assay [3] was “inactive” in each case.
`CCN(CC)c1ccc(C(=C2C=CC(=[N+](CC)CC)C=C2)c2ccccc2)cc1`: in assay [1], the Potency is 7.5 µM (active). The Potency result in assay [2] and in assay [3] was “inactive” each time.
`CC(NNC(=O)c1ccccc1)c1ccccc1` (stereo unspecified): the Potency result in assay [1], in assay [4], in assay [5], in assay [3] and in assay [6] was “inactive” in each case. In addition, the Potency in assay [2] was 11.9 µM (active).
As for `CC(=O)O[C@H]1C[C@@]2(C)[C@@H](C[C@@H](O)[C@H]3[C@@]4(C)CC[C@@H](O)[C@@H](C)[C@@H]4CC[C@@]32C)/C1=C(\CCC=C(C)C)C(=O)O`, the Potency result in assay [1], in assay [2], in assay [4], in assay [5], in assay [3] and in assay [7] was “inactive” each time.
As for `CS(=O)(=O)OCCCNCCCOS(C)(=O)=O`, the Potency entry in assay [1], in assay [2] and in assay [3] was “inactive” in each case.
With `Cc1onc(-c2ccccc2)c1C(=O)N[C@@H]1C(=O)N2[C@@H]1SC(C)(C)[C@@H]2C(=O)O`, the Potency entry in assay [1], in assay [2] and in assay [4] was “inactive” in each case. In addition, the PLD induction in assay [3] was -3.09% [at 7.66 µM].
For `O=C(O)c1ccc(OCCn2ccnc2)cc1`, the Potency result in assay [1], in assay [2], in assay [4] and in assay [3] was “inactive” in each case.
In the case of `O=[N+]([O-])c1ccc(Oc2ccc(N=C=S)cc2)cc1`, the Potency entry in assay [1], in assay [2], in assay [4] and in assay [3] was “inactive” throughout.
On to `CCCC(=O)Nc1ncnc2c1ncn2[C@@H]1O[C@@H]2COP(=O)(O)O[C@H]2[C@H]1OC(=O)CCC`, for which the Potency entry in assay [1], in assay [2], in assay [4] and in assay [3] was “inactive” each time.
As for `CC1=C(/C=C/C(C)=C/C=C/C(C)=C/C=C/C=C(C)/C=C/C=C(C)/C=C/C2=C(C)C[C@@H](O)CC2(C)C)C(C)(C)C[C@H](O)C1`, the Potency result in assay [4], in assay [3], in assay [6] and in assay [7] was “inactive” each time.
Consider `CC[C@H](CC[C@@H](C)[C@H]1CC[C@H]2[C@@H]3CC=C4C[C@@H](O)CC[C@]4(C)[C@H]3CC[C@]12C)C(C)C`, for which the Potency result in assay [1], in assay [2] and in assay [3] was “inactive” in each case.
Turning to `CCC(C)C(C(=O)OCC[N+](C)(CC)CC)c1ccccc1` (stereo unspecified), the Potency entry in assay [1], in assay [2], in assay [4] and in assay [3] was “inactive” each time.
`CC1(C)N=C(N)N=C(N)N1c1ccc(Cl)cc1`: the Potency result in assay [1], in assay [2] and in assay [4] was “inactive” in each case. In addition, the PLD induction in assay [3] was -3.82% [at 7.66 µM].
In the case of `CC1(C)S[C@@H]2[C@H](NC(=O)[C@H](N)c3ccccc3)C(=O)N2[C@H]1C(=O)OCOC(=O)[C@@H]1N2C(=O)C[C@H]2S(=O)(=O)C1(C)C`, the Potency result in assay [1], in assay [2], in assay [4] and in assay [3] was “inactive” throughout.
As to `O=C(O)c1cccc(/C=C2/C[C@@H]3[C@@H](/C=C/[C@@H](O)C4CCCCC4)[C@H](O)C[C@@H]3O2)c1`, the Potency entry in assay [1], in assay [2], in assay [4] and in assay [3] was “inactive” in each case.
For `CC(C)CN(C[C@@H](OP(=O)(O)O)[C@H](Cc1ccccc1)NC(=O)O[C@H]1CCOC1)S(=O)(=O)c1ccc(N)cc1`, the Potency entry in assay [1], in assay [2], in assay [4] and in assay [3] was “inactive” in each case. In addition, the Potency in assay [7] was 10 µM (active).
As for `c1cnc2cc3c(cc2n1)[C@@H]1CNC[C@H]3C1`, the Potency result in assay [1], in assay [2], in assay [4], in assay [5] and in assay [3] was “inactive” in each case.
As for `CC(C)(C)NC(=O)[C@H]1CC[C@H]2[C@@H]3CC=C4C=C(C(=O)O)CC[C@]4(C)[C@H]3CC[C@]12C`, the Potency result in assay [1], in assay [2], in assay [4] and in assay [3] was “inactive” throughout.
`NCCCC[C@H](NC(=O)[C@@H]1CCCN1C(=O)[C@@H]1CSSC[C@H](NC(=O)CNC(=O)CNC(=O)CN)C(=O)N[C@@H](Cc2ccc(O)cc2)C(=O)N[C@@H](Cc2ccccc2)C(=O)N[C@@H](CCC(N)=O)C(=O)N[C@@H](CC(N)=O)C(=O)N1)C(=O)NCC(N)=O` (H-GGGCYFQNCPKG-NH2; disulfide 4-9): the Potency entry in assay [1], in assay [2], in assay [4], in assay [5] and in assay [3] was “inactive” in each case.
As for `Cc1cccc(C)c1N(CCCc1cccnc1)C(=O)C(C)N` (stereo unspecified), the Potency entry in assay [1], in assay [2], in assay [4] and in assay [5] was “inactive” throughout. Also, in assay [3], the PLD induction is -1.49% [at 1.53 µM].
In the case of `CC(=O)O[C@H]1CC[C@@]2(C)C(=CC[C@H]3[C@@H]4CC[C@H](C(C)=O)[C@@]4(C)CC[C@@H]32)C1`, the Potency result in assay [1], in assay [2], in assay [4] and in assay [5] was “inactive” in each case. Besides, in assay [3], the PLD induction was 6.8% [at 7.66 µM].
As for `CC(C)(C)CC(=O)OCC(=O)[C@@]12OC(C)(C)O[C@@H]1C[C@H]1[C@@H]3CCC4=CC(=O)C=C[C@]4(C)[C@@]3(F)[C@@H](O)C[C@@]12C`, the Potency result in assay [1], in assay [2], in assay [4], in assay [5] and in assay [3] was “inactive” each time.
Consider `CCCC(=O)N1CCCN(c2nc(N)c3cc(OC)c(OC)cc3n2)CC1`, for which the Potency entry in assay [1], in assay [4] and in assay [3] was “inactive” each time. In assay [2], the Potency is 5.31 µM (active).
Regarding `Cn1cc(NC(=O)c2cc(NC(=O)c3cc(NC=O)cn3C)cn2C)cc1C(=O)NCCC(=N)N`, the Potency result in assay [1], in assay [2], in assay [4], in assay [5] and in assay [3] was “inactive” each time.
Take `COc1ccc(C2NC(=S)N3C(c4ccc(OC)c(OC)c4)NC(=S)N23)cc1OC` (stereo unspecified): the Potency in assay [1] was 0.188 µM (active); in assay [4] it was 0.211 µM (active). For the same molecule, the Potency entry in assay [2] and in assay [5] was “inactive” each time. For the same molecule, the PLD induction in assay [3] is -4.32% [at 7.66 µM].
As to `OC[C@H]1O[C@@H](n2cnc3c2NC=NC[C@H]3O)C[C@@H]1O`, the Potency result in assay [1], in assay [2], in assay [4], in assay [5] and in assay [3] was “inactive” throughout.
With `N[C@@H](C(=O)N[C@@H]1C(=O)N2C(C(=O)O)=C(CSc3cn[nH]n3)CS[C@H]12)c1ccc(O)cc1`, the Potency entry in assay [1], in assay [2], in assay [4] and in assay [3] was “inactive” throughout.

Source of the values: PubChem BioAssay (Tox21).
